For 14 compounds, outcome and AC50 results are on record in PubChem BioAssay (EPA / NIEHS).

The term AC50 denotes the concentration giving half of the maximal activity seen.

SMILES strings stand for the structures. Values joined by “and” are separate entries in the source; they are usually repeats but may differ in a detail not shown here. Equal entries are not always repeated. Some compounds were tested as several samples or in several runs, with calls that do not always agree. Active and inactive are the calls of the source. How the source made its calls: active means hit-call score of the fitted dose curve at least 0.9, where 1 is the maximum; inactive means score below 0.9.

The assay can be described thus: CCTE_Shafer_MEA_dev_interburst_interval_mean: CCTE's Neural Network Formation Assay for Mean Interburst Interval, Shafer Lab (AID 2284046). Here is the method:
CCTE_Shafer_MEA_dev assay is conducted using Axion Biosystems 48 well microelectrode array (MEA) plates and Maestro recording system. Each well of the MEA plate contains a grid of 16 microelectrodes embedded in the culture surface. Electrically active cells, such as neurons, can be cultured over the electrodes, and electrical activity in these cells can be recorded extracellularly. The spontaneous firing of neurons is captured from each electrode on a microsecond timescale providing both temporally and spatially precise data. […] The CCTE_Shafer_MEA_dev assay uses primary cultures of rat cortical neurons. Recordings are made on days post-plating 5, 7, 9 and 12. As these cultures mature over time, neural networks develop functional activity and form cohesive networks in which electrical activity can be highly coordinated. CCTE_Shafer_MEA_dev_interburst_interval_mean is 1 of 19 assay components of the CCTE_Shafer_MEA_dev assay. It measures the average time interval between consecutive single-electrode bursts (temporally-clustered groups of action potential firing) during a recording in a microelectrode array (MEA) using Axion Biosystems Maestro 768 channel amplifier with the AxIS adaptive spike detector. The mean inter-burst interval is averaged across the actively bursting electrodes to report a well-mean value. To collapse across multiple recordings made on days post-plating 5, 7, 9 and 12, the trapezoidal area-under-the-curve of the component is calculated.Data from the assay component CCTE_Shafer_MEA_dev_interburst_interval_mean was analyzed into 1 assay endpoint. This assay endpoint, CCTE_Shafer_MEA_dev_interburst_interval_mean, was analyzed in the negative analysis fitting direction relative to DMSO as the negative control and baseline of activity. Using a type of functional reporter, gain or loss-of-signal activity can be used to understand electrical activity.
On the day prior to culture, each well was coated thoroughly with 150 uL of 0.05% polyethyleneimine (PEI, Sigma Cat P3143) in 50 mM HEPES (Sigma Cat H7523) at a pH of 8. The plate was incubated at 37C for one hour. PEI was rinsed out with 500 uL of sterile water three times. Plates were stored at 4C until the day of culture. This culture was plated at a seeding density of 1.5 x 10^5 cells/well on a 48-well MEA plate, prepared as described above. Cells were administered via a 25 uL media/laminin ([…]; Sigma Cat L2020-1MG) drop directly onto the microelectrode array, as adding the cells with the laminin results in better attachment than pre-coating with laminin. After 2 hours, an additional 475 uL of cortical media was added and the cells returned to the incubator. Exposure starts at day 0 of plating and is continued over twelve days of network development until the experiment is terminated. Cells are fed with fresh medium on DIV 5 and 9, following the recordings on those days. The entire volume of media in the well is exchanged and any vehicle or compound treatment is renewed. Complete details are found in OP-NHEERL/ISTD/SBB/TJS/2015-03-r0 (available on request, email shafer.tim@epa.gov). Measurement of the electrical activity is non-invasive, and recordings can be made from the same plate over multiple different days of the culture. In cortical neurons, this allows for the measurement of extracellular action potentials over the period during which networks form in the MEA plate.
Take `O=C(O)COc1ccc(Cl)cc1Cl`: the call was inactive.

`O=S(=O)(O)C(F)(F)C(F)(F)C(F)(F)C(F)(F)C(F)(F)C(F)(F)C(F)(F)C(F)(F)F`: the compound was called inactive.

Turning to `COP(=O)(OC)OC=C(Cl)Cl`, the outcome was inactive and the AC50 is 2.02 µM (active).

In the case of `CC1(C)C(C=C(Cl)Cl)C1C(=O)OC(C#N)c1ccc(F)c(Oc2ccccc2)c1` (stereo unspecified), the AC50 was 49.9 µM (active) and 21 µM (active); the compound was called inactive.

For `O=[N+]([O-])/N=C1\NCCN1Cc1ccc(Cl)nc1`, the call was inactive.

As for `Oc1cc(Cl)ccc1Oc1ccc(Cl)cc1Cl`, the AC50 was 15.6 µM (active).

Consider `COP(=S)(OC)Oc1ccc([N+](=O)[O-])cc1`, for which the call was inactive.

With `CC(C)N(C(=O)COc1nnc(C(F)(F)F)s1)c1ccc(F)cc1`, the call was inactive.

As to `CC1(c2ccc(Oc3ccccc3)cc2)OC(=O)N(Nc2ccccc2)C1=O` (stereo unspecified), the concentration at half-maximal activity (AC50) is 4.55 µM (active).

Take `CNC(=O)CSP(=S)(OC)OC`: the call was inactive.

As to `CCC(C)(C)C(=O)OC1=C(c2ccc(Cl)cc2Cl)C(=O)OC12CCCCC2`, the outcome was inactive.

For `O=C(O)C(F)(F)C(F)(F)C(F)(F)C(F)(F)C(F)(F)C(F)(F)C(F)(F)F`, the compound was classed as inactive.

`CC[C@H](C)[C@H]1O[C@]2(C=C[C@@H]1C)C[C@@H]1C[C@@H](C/C=C(\C)[C@@H](O[C@H]3C[C@H](OC)[C@@H](O[C@H]4C[C@H](OC)[C@@H](O)[C@H](C)O4)[C@H](C)O3)[C@@H](C)/C=C/C=C3\CO[C@@H]4[C@H](O)C(C)=C[C@@H](C(=O)O1)[C@]34O)O2` (tested in a mixture with another compound): the AC50 is 12.2 nM (active) and 2.7 nM (active).

`O=S1OCC2C(CO1)C1(Cl)C(Cl)=C(Cl)C2(Cl)C1(Cl)Cl` (stereo unspecified): the call was inactive.
